JMJD2A Tudor inh: qHTS Assay for Inhibitors of JMJD2A-Tudor Domain; Potency, µM (series often up to 114 µM), for the others: top-dose activity change, negative = inhibition, actives largely listed as inhibitors; actives 4.4% (n = 390,000); AlphaScreen JMJD2A-Tudor / H3K4me3 peptide binding; Lysine-specific demethylase 4A (Homo sapiens), O75164; further: on the % scale 0 is the no-effect control and ±100 the full control effect; nearly all actives have a fitted effect of over 50% in size
G9a inh: qHTS Assay for Inhibitors of Histone Lysine Methyltransferase G9a | G9a H3K9 monomethylation, AlphaScreen, 2 h | Potency, µM (titrated, usually from 102 µM), without a hit: at the top dose activity, negative = inhibition, actives largely listed as inhibitors | actives 8.8% (n = 350,000) | AID 504332, 2011; further: on the % scale 0 is the no-effect control and ±100 the full control effect; nearly all actives have a fitted effect of over 75% in size
Target sequence (Q96KQ7 913-1193 limits assumed): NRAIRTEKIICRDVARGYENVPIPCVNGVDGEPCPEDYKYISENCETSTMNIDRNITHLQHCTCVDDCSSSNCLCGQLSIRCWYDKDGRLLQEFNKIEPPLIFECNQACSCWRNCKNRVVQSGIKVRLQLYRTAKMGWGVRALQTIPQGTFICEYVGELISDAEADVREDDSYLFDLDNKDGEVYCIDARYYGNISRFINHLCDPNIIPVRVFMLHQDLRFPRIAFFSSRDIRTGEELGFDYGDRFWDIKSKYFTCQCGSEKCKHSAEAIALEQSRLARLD
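Quantitative HTS format: methyltransferase activity on a biotin-tagged H3K9 peptide is measured by AlphaScreen, using a rabbit anti-monomethyl-H3K9 antibody with streptavidin donor and anti-IgG acceptor beads. Final levels are 20 nM enzyme, 500 nM peptide, 20 uM SAM; 2 h RT.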
HP1b binding inh: HTS for Inhibitors of HP1-beta Chromodomain Interactions with Methylated Histone Tails; AlphaScreen HP1-beta / biotin-H3K9me3 peptide binding; AID 540317, 2011; Potency, µM (doses to about 114 µM), for the others: at the highest dose activity change, negative = inhibition, usual class: inhibitors; actives 0.56% (n = 390,000); further: nearly all actives have a fitted effect of over 70% in size
Target sequence (P83916 whole entry, looked up): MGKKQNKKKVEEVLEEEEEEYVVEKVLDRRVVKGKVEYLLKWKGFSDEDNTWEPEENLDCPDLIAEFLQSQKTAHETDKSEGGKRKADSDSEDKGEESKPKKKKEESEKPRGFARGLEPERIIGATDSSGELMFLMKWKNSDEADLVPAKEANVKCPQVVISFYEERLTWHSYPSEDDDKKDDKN
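HP1-beta protein (50 nM final) preincubated 30 min at room temperature with biotinylated H3(1-18)K9me3 peptide (50 nM) in PBS pH 7.4, 0.01% Tween-20, then compound added for 30 min. AlphaScreen streptavidin donor/nickel chelate acceptor beads (10 ug/mL final), 30 min dark, luminescence read.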
BAZ2B inh: qHTS Assay for Inhibitors of BAZ2B | Bromodomain adjacent to zinc finger domain protein 2B (Homo sapiens), Q9UIF8 | Potency, µM (top dose mostly 114 µM), inactives show at the top dose activity change, negative = inhibition, usual class: inhibitors | AlphaScreen BAZ2B-H3K14Ac peptide displacement | actives 4.4% (n = 360,000) | AID 504333, 2011; further: on the % scale 0 is the no-effect control and ±100 the full control effect; nearly all actives have a fitted effect of over 60% in size
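Multi-concentration screen (max 110 uM) measuring displacement of acetylated histone H3 peptide from BAZ2B by AlphaScreen, using 50 nM protein, 50 nM peptide and 10 ug/mL streptavidin donor plus Ni-chelate acceptor beads.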
Sfp PPTase inh: qHTS Assay for Inhibitors of Bacillus subtilis Sfp phosphopantetheinyl transferase (PPTase); Potency, µM, for inactives: largest response in the series, negative = inhibition, actives largely listed as inhibitors; Biochemical Sfp PPTase activity, qHTS; AID 1490, 2009; actives 3.5% (n = 310,000); 4'-phosphopantetheinyl transferase ffp (Bacillus subtilis), Q9F4F7;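 further: the enzyme is Sfp with the accession as filed and its product quenches rhodamine fluorescence; 0% = enzyme reaction without inhibitor and -100% = no enzyme wells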
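Fluorescence-quenching assay with 15 nM Sfp, 5 uM rhodamine-CoA and 12.5 uM BHQ-2-labelled ybbR peptide in pH 7.6 Hepes/MgCl2 buffer. Enzyme was pre-incubated with compound for 15 min at room temperature. Rate was taken from the 30-min fluorescence change (525/598 nm).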
An asterisk follows results filed as active; u = inconclusive; x = not tested or not shown; [ ] = remark or other dose. An excerpt weighted towards active compounds, which were near 12% of everything screened. The call rests on the fitted dose curve; in most records, active means well fitted curve in the direction sought with a large enough effect; inconclusive means small, poorly fitted or top-dose-only effect, or another doubt; inactive means no such curve, though single readings can be large; an effect the other way counts as inactive or inconclusive. Potency means the concentration at half of the fitted maximal effect.

SMILES | JMJD2A Tudor inh | G9a inh | HP1b binding inh | BAZ2B inh | Sfp PPTase inh
Cc1ccc(NCCN(C)C)c2c(=O)c3cc(O)ccc3sc12 | 40µM* | x | u | x | x
c1ccc(C(c2ccccc2)N2CCC3(CCNCC3)CC2)cc1 | x | 9%[12.7 µM] | x | x | -14%
O=C(Nc1cccc(S(=O)(=O)N2CCCCC2)c1)c1ccc(OCC2CCCO2)cc1 (stereo not drawn) | -13% | 56µM* | 23% | x | 17%
O=C(CSc1oc(-c2ccccc2)nc1S(=O)(=O)c1ccc(Cl)cc1)c1ccccc1 | u | 11µM* | 3% | -6% | x
COc1ccc(C2NC(=O)NC3=C2CCc2ccccc23)cc1 (stereo not drawn) | -6% | u | -1% | -4% | u
O=C(OCC(=O)N1CCc2ccccc21)c1n[nH]c(=O)c2ccccc12 | -2% | 18%[12.7 µM] | 32% | -1% | x
O=C(N/N=C/c1ccccc1C(=O)O)c1cccc(S(=O)(=O)Nc2cc(Cl)ccc2Cl)c1 | -11% | -2%[59 µM] | 4% | -12% | 10%
c1ccc(-c2ccc(OCCOCCn3cncn3)cc2)cc1 | 32µM* | u | u | 50µM* | -19%
CC(C)c1ccc(NC(=O)CSc2ncccc2C(=O)Oc2cccc([N+](=O)[O-])c2)cc1 | -14% | 50µM* | 16%[57 µM] | 7% | -20%
CC(C)CN1CC2(CCN(C(=O)c3cccc(F)c3)CC2)C1 | x | 7%[12.7 µM] | x | x | -5%
COc1ccc(C(=O)NCC(c2ccc3c(c2)OCO3)N2CCN(c3ccc(F)cc3)CC2)cc1 (stereo not drawn) | u | -26%[59 µM] | -7%[57 µM] | -37% | x
CCOc1ccc(S(=O)(=O)c2c[nH]c3ccccc3c2=O)cc1 | -3% | 17% | 13% | 1% | 20%
CCN(CC)CCCCn1c(-c2ccccc2)nc2c(N(CCOC)CCOC)nc(C)nc21 | x | x | x | x | 16%
COC(=O)c1cc(Br)c(=O)n(CCN2CCCC2)c1 | -20% | 50µM* | 42% | -2%[57.1 µM] | -7%
CSc1cccc(NC(=O)COC(=O)C2CCN(S(=O)(=O)c3ccccc3)CC2)c1 | -24% | 3%[59 µM] | 27% | 8% | x
CCN1CCN(CCCNC(=O)C2CCN(c3nnc(-n4c(C)ccc4C)s3)CC2)CC1 | -26% | 3% | 19% | -37% | 8%
O=S(=O)(c1ccc2c(c1)OCCO2)N1CCN(S(=O)(=O)c2c(Cl)cc(C(F)(F)F)cc2Cl)CC1 | -13% | x | x | x | x
CCOc1c(Cl)cc(C(=O)N(Cc2ccc(N(C)C)cc2)Cc2ccco2)cc1Cl | 13µM* | u | -24% | 13µM* | x
Cc1[nH]c(=O)[nH]c(=S)c1C(=O)Nc1ccc(Cl)c(Cl)c1 | 8.9µM* | x | -42% | x | x
CC1CCN(C(=O)c2ccc(CSc3nc4ccncc4n3Cc3ccc(F)cc3)cc2)CC1 | -20% | 79µM* | 19% | -8% | -3%
O=C(O)c1ccccc1SC1CC(=O)N(c2ccccc2)C1=O (stereo not drawn) | u | u | 18% | -20% | 79µM*
O=C1CSC(=S)N1Cc1cccnc1 | u | u | u | 40µM* | -27%
CC(=O)Oc1ccc(-c2ccc(C(=O)NCCc3ccc(S(N)(=O)=O)cc3)cc2)cc1 | -22% | 71µM* | -21% | -6% | 8%
CCCc1cc(C(N)=O)c(NC(=O)c2cc(C)on2)s1 | -20% | u | -3% | -2% | 32µM*
Cc1ccc2nc(Cl)c3cc(C(=O)NCCCN4CCCC4)sc3c2c1 | -32% | 50µM* | 17% | -3% | 4%
SMILES | JMJD2A Tudor inh | G9a inh | HP1b binding inh | BAZ2B inh | Sfp PPTase inh
Nc1ccc(O)c(-c2nc3ccccc3s2)c1 | -16% | 14µM* | -2% | -28% | -6%
CCOC(=O)C1(CCOc2ccccc2)CCN(C(=O)CCSC)CC1 | 3% | x | 35% | x | x
Cc1ccc(-n2nc(C)cc2NC(=O)c2ccc(C)s2)cc1 | 7% | 79µM* | 26% | 10% | -4%
COc1ccc(N2CCN(C(=O)c3ccccc3N(C)S(=O)(=O)c3ccccc3)CC2)cc1 | -35% | 45µM* | -13% | u | 3%
Cc1cccc(NCc2ccccc2O)n1 | -7% | u | 38% | 2% | -5%
COc1ccc(S(=O)(=O)CCC(=O)N2CCN(c3ccc(C(C)=O)cc3)CC2)cc1 | -12% | 32µM* | 46% | -39% | 14%
NC1=NC[C@H](CC2CCCCC2)N1CCc1cc(C(F)(F)F)cc(C(F)(F)F)c1 | -19% | 14%[59 µM] | 19% | 0% | -4%
Cc1ccc(CNC(=O)c2cccnc2)cc1 | -14% | x | 34% | x | x
Nc1nc(-c2ccccc2)cn1N | -27% | 26%[59 µM] | 11% | u | -5%
N#C/C(=C(/O)CCCl)c1ccccn1 | u | 32µM* | 31% | u | -20%
CCOc1cccc(CN2CCN(c3cccc(C(F)(F)F)c3)CC2)c1O | -23% | -36%[12.7 µM] | 18% | -15% | u
COc1ccc(NC(=O)Cn2c(=O)n(CCc3ccccc3)c(=O)c3ccccc32)cc1 | 0% | 0%[59 µM] | 26% | 1% | x
CCN(CC)CCCN1C(=O)C(=O)/C(=C(/O)c2ccc3c(c2)OCCO3)C1c1ccco1 (stereo not drawn) | -10% | 50µM* | 21% | -24% | 3%
CCOc1ccccc1NC(=O)CSC1=Nc2ccccc2C2=NC(CC(=O)NCc3ccc4c(c3)OCO4)C(=O)N12 (stereo not drawn) | -24% | 27%[59 µM] | 48% | -4% | x
COc1ccc(/C=C2\SC(=O)N(CC(=O)Nc3ccc(O)cc3)C2=O)cc1OC | -3% | 24% | 11% | 6% | -2%
O=C(CSc1nnc(CSc2nc3ccccc3s2)o1)NC1CCCCC1 | 3% | 6%[59 µM] | 28% | x | 9%
COC(=O)c1cc2ccccc2c(-c2c(O)ccc3ccccc23)c1O | u | u | -14% | u | -5%
c1ccc2c(C[C@@H]3CNCCN3CCC34CC5CC(CC(C5)C3)C4)cccc2c1 | 40µM* | x | -4% | x | x
O=[N+]([O-])c1ccc(C=Nc2cccc3ccccc23)s1 | 40µM* | 10µM* | 13µM* | 16µM* | -2%
CN(C)C(=S)c1ccccc1 | u | 10µM* | u | -11% | 20µM*
CC(C)(C)c1nc2ccc(NS(=O)(=O)c3ccc(F)c(F)c3F)cc2[nH]1 | -10% | 32µM* | 48% | -11% | -12%
C#CCOCCOCCOCCNc1nc(N2CCN(C(=O)[C@H]([C@@H](C)O)n3cc(CCCCN)nn3)CC2)nc(N2CCN(C(=O)[C@H]([C@@H](C)CC)n3cc(CCCCN)nn3)CC2)n1 | -14% | 1%[2.33 µM] | 39% | -31% | x
CCOC(=O)c1c(NC(=O)CSc2nnc(-c3ccco3)o2)sc(C)c1C | -11% | -40% | 4% | -29%[57.1 µM] | 50µM*
Cc1cc(Nc2ccc(C)c(Cl)c2)n2nc(-c3ccccc3)nc2n1 | -32% | -1%[59 µM] | 18% | 1% | x
